Source: the supplement of paper PMC12045047
Where a name gives a salt, the structure may show the parent alone.

Each compound was assayed on primary human airway basal cells (HBEC, luciferase-transduced) (assay: proliferation (luciferase bioluminescence) Z score relative to plate mean; higher = more proliferation / more cells, active = 1.96 or more). Conditions: donor: 1; 0.5 µM; library: ENZO Libraries; 4 days.
Method: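 Primary human bronchial epithelial (airway basal) cells from two donors, lentivirally transduced with pHIV-Luc-ZsGreen, were seeded at 2000 cells/well in 384-well plates in FAD medium with ENZO or Prestwick library compounds and cultured for 4 days. Luciferin was then added and bioluminescence was read as a measure of cell number. Relative light units were converted to Z scores against the plate, and the mean of triplicate wells is reported.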
`O=C[C@@H]1CCCN1C(=O)[C@@H]1CCCN1C(=O)OCc1ccccc1` [Z-Prolyl-prolinal] was tested, and the proliferation was -0.531 (inactive).
With `COc1cc2nc(N3CCCN(C)CC3)nc(NC3CCN(Cc4ccccc4)CC3)c2cc1OC` the proliferation was -0.123 (inactive).
`CCCCCCCCCCCCC/C=C/[C@@H](O)[C@@H](N)CO` [D-erythro-Sphingosine] was tested, and the proliferation was -0.0291 (inactive).
With `O=c1oc(Cl)c(Cl)c2ccccc12` [34-Dichloroisocoumarin] the proliferation was 0.257 (inactive).
`Oc1ccc(/C=C/c2cc(O)cc(O)c2)cc1` [Resveratrol] was tested, and the proliferation was 1.08 (inactive).
In the case of `O=C1c2ccccc2C(=O)c2c(NCCc3ccc(O)cc3)ccc(NCCc3ccc(O)cc3)c21`, the proliferation is reported as 0.275 (inactive).
`NC(=O)c1cccnc1` [Nicotinamide] was tested, and the proliferation was 0.0934 (inactive).
In the case of `COc1cccc(-c2cc(=O)c3ccccc3o2)c1N`, the proliferation is reported as 2.9 (active).
In the case of `Nc1c(O)cc(O)cc1C=Cc1ccc(O)cc1` [Aminoresveratrol sulfate], the proliferation is reported as 0.00314 (inactive).
In the case of `O=C1Cc2c([nH]c3ccc(Br)cc23)-c2ccccc2N1` [Kenpaullone], the proliferation is reported as 3.89 (active).
`CCOC(=O)C1=CN(Cc2ccccc2)C=C(C(=O)OCC)C1c1ccccc1` was tested, and the proliferation was 0.415 (inactive).
For `CCCCCCCCCC(=O)N[C@@H](CCCN=C(N)N)C(=O)N[C@H](C(=O)N[C@@H](CCCCN)C(=O)N[C@@H](CCCN=C(N)N)C(=O)CCl)C(C)C`, the proliferation was 0.21 (inactive).
`N#C/C(=C\c1ccc(O)c(O)c1)C(N)=O` was tested, and the proliferation was -0.0866 (inactive).
In the case of `O=c1ncccn1[C@@H]1O[C@H](CO)[C@@H](O)[C@H]1O` [Zebularine], the proliferation is reported as -0.238 (inactive).
In the case of `CC(C)C[C@H](NP(=O)(O)O[C@@H]1O[C@@H](C)[C@H](O)[C@@H](O)[C@H]1O)C(=O)N[C@@H](Cc1c[nH]c2ccccc12)C(=O)O` [Phosphoramidon], the proliferation is reported as -0.109 (inactive).
For `CC(C)(C)c1cc(C=C(C#N)C(N)=S)cc(C(C)(C)C)c1O`, the proliferation was -0.666 (inactive).
In the case of `O=C(O[C@@H]1Cc2c(O)cc(O)cc2O[C@@H]1c1cc(O)c(O)c(O)c1)c1cc(O)c(O)c(O)c1` [Epigallocatechin gallate], the proliferation is reported as 0.183 (inactive).
`O=c1cc(-c2ccc(O)cc2)oc2cc(O)cc(O)c12` [Apigenin] was tested, and the proliferation was 0.308 (inactive).
In the case of `N#CC(=Cc1ccc2[nH]ccc2c1)C(N)=C(C#N)C#N`, the proliferation is reported as 0.0615 (inactive).
`NC(=O)c1ccncc1` [Isonicotinamide] was tested, and the proliferation was 0.125 (inactive).

Same assay, conditions: donor: 1; 5 µM; library: ENZO Libraries; 4 days
`O=C[C@@H]1CCCN1C(=O)[C@@H]1CCCN1C(=O)OCc1ccccc1` [Z-Prolyl-prolinal] was tested, and the proliferation was -0.515 (inactive).
In the case of `COc1cc2nc(N3CCCN(C)CC3)nc(NC3CCN(Cc4ccccc4)CC3)c2cc1OC`, the proliferation is reported as -0.996 (inactive).
For `CCCCCCCCCCCCC/C=C/[C@@H](O)[C@@H](N)CO` [D-erythro-Sphingosine], the proliferation was 0.187 (inactive).
In the case of `O=c1oc(Cl)c(Cl)c2ccccc12` [34-Dichloroisocoumarin], the proliferation is reported as 0.055 (inactive).
`Oc1ccc(/C=C/c2cc(O)cc(O)c2)cc1` [Resveratrol] was tested, and the proliferation was 3.39 (active).
With `O=C1c2ccccc2C(=O)c2c(NCCc3ccc(O)cc3)ccc(NCCc3ccc(O)cc3)c21` the proliferation was -0.000622 (inactive).
In the case of `NC(=O)c1cccnc1` [Nicotinamide], the proliferation is reported as 0.119 (inactive).
With `COc1cccc(-c2cc(=O)c3ccccc3o2)c1N` the proliferation was 2.39 (active).
In the case of `Nc1c(O)cc(O)cc1C=Cc1ccc(O)cc1` [Aminoresveratrol sulfate], the proliferation is reported as 1.56 (inactive).
With `O=C1Cc2c([nH]c3ccc(Br)cc23)-c2ccccc2N1` [Kenpaullone] the proliferation was -0.683 (inactive).
For `CCOC(=O)C1=CN(Cc2ccccc2)C=C(C(=O)OCC)C1c1ccccc1`, the proliferation was 0.65 (inactive).
`CCCCCCCCCC(=O)N[C@@H](CCCN=C(N)N)C(=O)N[C@H](C(=O)N[C@@H](CCCCN)C(=O)N[C@@H](CCCN=C(N)N)C(=O)CCl)C(C)C` was tested, and the proliferation was 0.0695 (inactive).
For `N#C/C(=C\c1ccc(O)c(O)c1)C(N)=O`, the proliferation was -0.0854 (inactive).
`O=c1ncccn1[C@@H]1O[C@H](CO)[C@@H](O)[C@H]1O` [Zebularine] was tested, and the proliferation was 0.0287 (inactive).
In the case of `CC(C)C[C@H](NP(=O)(O)O[C@@H]1O[C@@H](C)[C@H](O)[C@@H](O)[C@H]1O)C(=O)N[C@@H](Cc1c[nH]c2ccccc12)C(=O)O` [Phosphoramidon], the proliferation is reported as 0.079 (inactive).
For `CC(C)(C)c1cc(C=C(C#N)C(N)=S)cc(C(C)(C)C)c1O`, the proliferation was -0.702 (inactive).
In the case of `O=C(O[C@@H]1Cc2c(O)cc(O)cc2O[C@@H]1c1cc(O)c(O)c(O)c1)c1cc(O)c(O)c(O)c1` [Epigallocatechin gallate], the proliferation is reported as -0.177 (inactive).
For `O=c1cc(-c2ccc(O)cc2)oc2cc(O)cc(O)c12` [Apigenin], the proliferation was 3.23 (active).
`N#CC(=Cc1ccc2[nH]ccc2c1)C(N)=C(C#N)C#N` was tested, and the proliferation was -0.386 (inactive).
In the case of `NC(=O)c1ccncc1` [Isonicotinamide], the proliferation is reported as -0.0123 (inactive).
